Bioassay records deposited in PubChem by National Center for Advancing Translational Sciences (NCATS).
In the library only some 19% were active in any assay of this set; here they are far more common.
HT1080 IDH1KD tx: qHTS for induction of synthetic lethality in tumor cells producing 2HG: qHTS for the HT-1080-IDH1KD cell line; HT-1080 IDH1 knockdown viability, ATP luminescence, 48 h; Potency, µM (series often up to 46.1 µM), usual class: cytotoxic; 360,000 tested, 2% active
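HT-1080-IDH1KD cells (IDH1 knocked down), 750/well in RPMI with 5% FBS, treated with compound 48 h at 37 degrees C. Viability by CellTiter-Glo luminescence, normalised to DMSO and no-cell wells; concentration-response curves classed.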
TDP1 cell CPT: qHTS for Inhibitors of human tyrosyl-DNA phosphodiesterase 1 (TDP1): qHTS in cells in presence of CPT. chicken DT40 Tdp1-/-;hTDP1 cells + 20 nM CPT, ATP luminescence, 48 h. 420,000 tested, 12% active. AID 686979, 2013. Potency, µM (top dose mostly 46.2 µM), actives largely listed as inhibitors; also: nearly all actives have a fitted effect of over 55% in size
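Chicken DT40 Tdp1-/- cells complemented with human TDP1, 400 cells/well, exposed to compounds plus 20 nM camptothecin for at least 48 h at 37 C; viability read as ATP content by CellTiter-Glo luminescence.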
HT1080-NT tox: qHTS for induction of synthetic lethality in tumor cells producing 2HG: qHTS for the HT-1080-NT fibrosarcoma cell line. Potency, µM (titrated, usually from 46.1 µM), hits mostly cytotoxic. HT-1080-NT fibrosarcoma viability, CellTiter-Glo ATP luminescence, 48 h. 360,000 tested, 1.6% active. AID 686970, 2013;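 also: NT is the 2HG producing partner of a matched IDH1 knockdown line; nearly all actives have a fitted effect of over 55% in size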
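Viability by CellTiter-Glo luminescence after 48 h compound exposure at 37C of HT-1080-NT cells (750/well, RPMI, 5% FBS). % activity scaled between DMSO wells and medium-only wells, then curve-fitted and categorized by curve class.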
KB-3-1 cytotox: qHTS assay for MDR1-selective chemotherapeutics: Primary screen using the parental adenocarcinoma cell KB-3-1 | KB-3-1 viability, CellTiter-Glo ATP luminescence, 72 h | Potency, µM (top dose mostly 46.1 µM), hits mostly cytotoxic | 400,000 tested, 1.4% active; also: nearly all actives have a fitted effect of over 60% in size
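Viability of parental KB-3-1 cells, measured by CellTiter-Glo luminescence, followed a 72 h incubation at 37 °C with pinned compounds in phenol-red-free DMEM containing 10% FBS.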
KB-V1 cytotox: qHTS assay for MDR1-selective chemotherapeutics: Primary screen using the drug-selected MDR subline cells KB-V1; KB-V1 MDR cells viability, CellTiter-Glo, 72 h; Potency, µM (highest dose often 46.1 µM), actives largely listed as cytotoxic; 400,000 tested, 3.4% active; AID 1347076, 2019; also: nearly all actives have a fitted effect of over 60% in size
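qHTS viability screen in drug-selected KB-V1 MDR cells: 72 h compound treatment at 37 degrees C, ATP luminescence end point.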
TDP1 cell noCPT: qHTS for Inhibitors of human tyrosyl-DNA phosphodiesterase 1 (TDP1): qHTS in cells in absence of CPT; DT40 Tdp1-/- hTDP1 cells, no CPT, ATP luminescence, 48 h; Potency, µM (highest dose often 46.2 µM), hits mostly inhibitors; AID 686978, 2013; 420,000 tested, 15% active; also: nearly all actives have a fitted effect of over 55% in size
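Stably hTDP1-transfected Tdp1-null chicken DT40 cells were treated with library compounds minus camptothecin and grown for at least 48 hr at 37 °C, after which cellular ATP was quantified by luminescence.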
Hits are given with their value; - = inactive; ? = inconclusive; . = no result shown; [ ] = remark or other dose. Calls follow the shape of the dose curve; as a rule, active = well fitted curve in the direction sought with a large enough effect; inconclusive = small, poorly fitted or top-dose-only effect, or another doubt; inactive = no such curve, though single readings can be large; an effect the other way counts as inactive or inconclusive.

SMILES	HT1080 IDH1KD tx	TDP1 cell CPT	HT1080-NT tox	KB-3-1 cytotox	KB-V1 cytotox	TDP1 cell noCPT
Cc1cc(NS(=O)(=O)c2ccc(NC(=O)COc3cc(C)c(Br)cc3C(C)C)cc2)no1	.	?	.	-	-	?
Cc1ccsc1CNS(=O)(=O)c1ccc(F)cc1	-	?	-	-	-	-
Cc1ccccc1OCC(=O)N1N=C(C(F)(F)F)CC1(O)C(C)(C)C (stereo not drawn)	?	?	?	-	?	16µM
CCN(CC)S(=O)(=O)c1ccc(C(=O)NCC(=O)NCCCc2ccccc2)cc1	-	-	-	-	-	?
COc1cccc(CNC(=O)CSC2=Nc3ccccc3N=C(c3ccc(F)cc3)C2)c1	.	21µM	.	-	-	?
C[C@H]1CN([C@@H](C)CO)C(=O)c2cccc(NS(=O)(=O)c3ccc(F)cc3)c2O[C@H]1CN(C)S(=O)(=O)c1cn(C)cn1	-	-	-	-	-	-
CCOc1cc(C2Sc3ccccc3NC3=C2C(=O)c2ccccc23)ccc1O (stereo not drawn)	.	?	.	-	-	?
Cc1ccc(-c2nc(SCC(=O)Nc3cc(C)on3)c3c(=O)n(C)c(=O)n(C)c3n2)cc1	-	11.6µM	-	-	?	14.6µM
CCCCNC(=O)c1nn(-c2ccc(C)cc2)c(=O)c2c1c1ccccc1n2C	.	8.2µM	.	-	-	2.6µM
COc1cccc(N=Nc2ccc(O)c3ncccc23)c1	?	2.59µM	?	4.61µM	-	2.59µM
CCCS(=O)(=O)c1nc(S(=O)(=O)c2ccc(C)cc2)c(NC(C)c2ccccc2)s1 (stereo not drawn)	.	?	.	.	.	10µM
CCc1ccc(NC(=O)Nc2cnccn2)cc1	-	?	-	-	-	-
COc1ccc([N+](=O)[O-])cc1NC(=O)COC(=O)C12CC3CC(CC(O)(C3)C1)C2	-	-	-	-	-	?
CC(=O)N1C(O)CC(C)N1c1ccccc1 (stereo not drawn)	-	-	-	-	-	-
Cc1ccc(CN2CCN(Cc3cn(C(C)C)c4ccccc34)CC2CCO)o1 (stereo not drawn)	-	?	-	-	?	-
CC(=O)c1ccc(NC(=O)CCCN2C(=O)/C(=C/C(C)=C/c3ccccc3)SC2=S)cc1	-	?	-	?	18µM	23µM
Cn1nc(-c2ccccc2)cc1NC(=O)c1ccc(Cl)cc1	-	-	-	-	-	-
CC(C)c1nnc(N2C(=O)C(O)=C(C(=O)c3cccs3)C2c2ccccc2)s1 (stereo not drawn)	-	-	-	-	-	-
O=C(Nc1ccn(CCCNCC2CCCCC2)c(=O)n1)OCc1ccccc1	-	?	-	-	-	?
Cn1cnc([N+](=O)[O-])c1Oc1ccc2ccccc2c1	?	8.2µM	-	?	?	?
COc1ccc(CCN(Cc2cc3cc(C)c(C)cc3nc2Cl)C(=O)C2CC2)cc1	-	25.9µM	-	-	-	20.6µM
CN(C)c1ccnc(Oc2ccc(C(C)(C)C)cc2)c1C#N	?	?	?	?	?	16.4µM
COc1cc(Nc2ncc3c(n2)CCN(Cc2cc(F)cc(F)c2)C3)cc(OC)c1	.	4.6µM	.	?	8.2µM	3.7µM
COc1cc2oc(=O)ccc2cc1[C@@H](O)[C@@H]1OC(C)(C)OC1(C)C	-	-	-	-	-	-
COc1ccccc1-c1cc(C(=O)Nc2cc(OC)c(OC)c(OC)c2)no1	.	0.52µM	.	?	?	0.65µM
SMILES	HT1080 IDH1KD tx	TDP1 cell CPT	HT1080-NT tox	KB-3-1 cytotox	KB-V1 cytotox	TDP1 cell noCPT
CC(C(=O)NC1C=CS(=O)(=O)C1)N1C(=O)/C(=C/c2cccc(Cl)c2)SC1=S (stereo not drawn)	?	16.4µM	?	-	-	-
Oc1c(N=NC(=S)Nc2ccccc2F)c2ccccc2n1Cc1ccccc1	-	7.31µM	-	?	-	5.8µM
O=C1CC(c2cc(-c3ccccc3)no2)C1	-	-	-	?	-	-
COc1ccc(/C=C2\SC(=N)N(c3nccs3)C2=O)cc1OC	?	13µM	?	?	-	5.8µM
COc1cc(OC)cc(-c2c(-c3ccc(F)cc3)c3cc(-c4ccc5[nH]ccc5c4)ccc3n2C)c1	-	29µM	-	-	21µM	?
COc1ccc(C(=O)NC(C(=O)NCCc2ccc3c(c2)OCCO3)C(C)C)cc1 (stereo not drawn)	-	-	-	-	-	?
CCCSc1ncc(Cl)c(C(=O)Nc2c(C(=O)c3ccc(F)cc3)oc3ccccc23)n1	.	-	.	.	.	-
O=C(NCc1ccccc1)c1ccc(CS(=O)Cc2ccc(Cl)cc2)o1 (stereo not drawn)	-	?	-	-	-	-
O=C(C[N+]12CN3CN(CN(C3)C1)C2)c1ccc(O)c(O)c1	.	10µM	.	-	-	?
COc1ccc(NC(=O)C2CCCN(S(C)(=O)=O)C2)cc1OC (stereo not drawn)	-	-	-	-	-	-
Cc1ccc(NC(=O)c2cc(-c3cccs3)nc3ccccc23)nc1	20.6µM	23.1µM	?	?	?	13µM
CCc1ccc(OCC(=O)N(Cc2ccco2)Cc2ccccc2Cl)cc1	.	?	.	.	.	13µM
COc1ccc(C(C(=O)NCC2CCCO2)N(Cc2ccccc2)C(=O)c2snc(C(N)=O)c2N)cc1OC (stereo not drawn)	-	?	-	-	-	-
CCN1CCc2c(sc(-n3cccc3)c2C(C)NC(=O)Nc2ccc(Br)cc2)C1 (stereo not drawn)	.	16µM	.	.	.	13µM
C=CCn1c(C)cc(C2=NNC(=NC(C)(C)C)SC2)c1C	-	?	-	?	?	?
COc1cc(-c2nc3sccn3c2Nc2cccc(C)c2)ccc1O	.	?	.	.	.	16.4µM
CCOC(=O)Cc1csc(NC(=O)c2ccc(C)cc2)n1	-	-	-	-	?	?
Cc1cc(F)ccc1S(=O)(=O)Nc1ccc2oc3c(c2c1)CC(C)CC3 (stereo not drawn)	.	?	.	-	?	?
COc1ccc(N2CCN(Cc3oc(CO)cc(=O)c3O)CC2)cc1	-	-	-	-	-	-
CSc1nn(Cc2ccc(F)cc2)c(N(C(C)=O)C(C)=O)c1S(=O)(=O)c1ccccc1	.	-	.	-	-	?
CC(O)c1cccc(NC(=O)CC(c2ccccc2)c2ccccc2)c1 (stereo not drawn)	-	9.2µM	-	-	-	9.2µM
CN1CCN(CCCCC(=O)c2ccccc2)CC1	-	-	-	-	-	-
O=C(Nc1cc(NC(=O)c2ccccc2F)ccc1Cl)c1ccccc1	-	?	-	-	-	?
Cc1noc(C)c1COc1ccc(C(=O)N2CCC(C)CC2)cc1	-	?	-	-	23µM	?
